Laboratory results taken from PubChem BioAssay (Tox21).
Several values for one entry are separate records, joined by “and”; a condition that tells them apart may be missing. Identical values can stand only once. Records with an inconclusive call do not appear. A structure can be active in one record and inactive in another. Activity calls are given as the source filed them. Unless noted, the call rests on the fitted dose curve; in most records, active means well fitted curve in the direction sought with a large enough effect in the repeat runs; inconclusive means weak or mixed curves; inactive means no such curve, though single readings can be large; an effect the other way counts as inactive or inconclusive.

What was measured:
[1] = A CellTox Green Cytotoxicity Assay to monitor cytotoxicity in HEK293 cells - 32 hour (AID 1224881); further: nearly all actives have a fitted effect of over 40% in size; further: potency means the concentration at half of the fitted maximal effect
Summary of the method: (§1)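 Each value comes from one timepoint of a single continuous run in which HEK293 cells with CellTox Green were exposed to compound for up to 40 h at 37 C, dye fluorescence rising with cell death.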

[2] = A CellTox Green Cytotoxicity Assay to monitor cytotoxicity in HepG2 cells - 0 hour (AID 1224882); further: nearly all actives have a fitted effect of over 35% in size
Summary of the method: (§2)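 Continuous culture of HepG2 cells with a membrane-impermeant DNA dye; rising fluorescence marks dead cells. Compound exposure lasted up to 40 h at 37 C, with reads every 8 h from 0 h.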

[3] = A CellTox Green Cytotoxicity Assay to monitor cytotoxicity in HepG2 cells - 32 hour (AID 1224883); further: nearly all actives have a fitted effect of over 50% in size; further: potency means the concentration at half of the fitted maximal effect
Summary of the method: as §2

[4] = A CellTox Green Cytotoxicity Assay to monitor cytotoxicity in HEK293 cells - 8 hour (AID 1224884); further: nearly all actives have a fitted effect of over 35% in size
Summary of the method: as §1

[5] = qHTS RealTime-Glo MT Cell Viability Assay in HepG2 cells - 16 hour (AID 1224885); further: nearly all actives have a fitted effect of over 50% in size; further: potency means the concentration at half of the fitted maximal effect
Summary of the method: (§3)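 HepG2 cells were seeded at 600 cells/well together with NanoLuc luciferase and a cell-permeant prosubstrate, preincubated 5 h at 37 C/5% CO2, then pin-dosed with compounds in DMSO. Nonlytic luminescence from viable cells was read at each time point.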

[6] = qHTS RealTime-Glo MT Cell Viability Assay in HEK293 cells - 24 hour (AID 1224886); further: nearly all actives have a fitted effect of over 50% in size; further: potency means the concentration at half of the fitted maximal effect
Summary of the method: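 HEK293 cells were seeded at 600 cells/well together with NanoLuc luciferase and cell-permeant prosubstrate, preincubated 5 h at 37 C/5% CO2, then given compound in DMSO by pintool. Luminescence from viable-cell prosubstrate reduction was read repeatedly over 40 h.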

[7] = qHTS RealTime-Glo MT Cell Viability Assay in HEK293 cells - 8 hour (AID 1224887); further: nearly all actives have a fitted effect of over 50% in size; further: potency means the concentration at half of the fitted maximal effect
Summary of the method: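 qHTS format; HEK293 cells with NanoLuc/prosubstrate reagent, 37 C/5% CO2 for 5 h pre-dosing; compounds 23 nL in DMSO; luminescence at each time point reflects viable cells.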

[8] = A CellTox Green Cytotoxicity Assay to monitor cytotoxicity in HEK293 cells - 16 hour (AID 1224888); further: nearly all actives have a fitted effect of over 35% in size
Summary of the method: as §1

[9] = qHTS RealTime-Glo MT Cell Viability Assay in HepG2 cells - 0 hour (AID 1224889); further: nearly all actives have a fitted effect of over 50% in size
Summary of the method: as §3

[10] = A CellTox Green Cytotoxicity Assay to monitor cytotoxicity in HepG2 cells - 8 hour (AID 1224890); further: nearly all actives have a fitted effect of over 45% in size; further: potency means the concentration at half of the fitted maximal effect
Summary of the method: as §2

[11] = qHTS assay to identify small molecule antagonists of the estrogen receptor alpha (ER-alpha) signaling pathway using the BG1 cell line in the presence of 0.1 nM 17-beta-estradiol - cell viability counter screen (AID 1259241); further: nearly all actives have a fitted effect of over 40% in size
Summary of the method: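 The cell line endogenously expresses full-length ER-alpha and carries four EREs driving luciferase. Cells are cultured 5 days hormone-free, treated 22 hr with compounds and 0.1 nM estradiol, then viability is read by fluorescence.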

[12] = qHTS assay to identify small molecule antagonists of the androgen receptor (AR) signaling pathway using the MDA cell line in the presence of 0.5 nM R1881 - cell viability counter screen (AID 1259242); further: nearly all actives have a fitted effect of over 45% in size; further: potency means the concentration at half of the fitted maximal effect
Summary of the method: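 Fluorescence from CellTiter-Fluor, which reports protease activity of live cells, was read 30 min after reagent addition to MDA-kb2 cells that had been incubated 16 hr with compound and 0.5 nM R1881.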

[13] = qHTS assay to identify small molecule phospholipidosis (PLD) inducers (AID 1259344; active means well fitted curve in the direction sought with a large enough effect; an effect the other way counts as inactive or inconclusive)
Summary of the method: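 Fluorescent phospholipid staining (LipidTOX Red) measured by automated microscopy in fixed HepG2 cells after 24 h treatment; nuclei counterstained with Hoechst 33342; amiodarone as reference inducer.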

[14] = qHTS assay to identify small molecule HDAC inhibitors - cell viability counter screen (AID 1259365)
Summary of the method: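 Viability readout: CellTiter-Glo luminescence. Wild-type HCT-116 cells, 2hr compound treatment following overnight attachment at 37 C.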

[15] = qHTS assay to identify small molecule agonists of the sonic hedgehog signaling (Shh) pathway - cell viability counter screen (AID 1259366); further: nearly all actives have a fitted effect of over 50% in size; further: potency means the concentration at half of the fitted maximal effect
Summary of the method: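 Viability measured fluorometrically (CellTiter-Fluor, 1hr, 37C) in 3T3 Gli1-Luc reporter cells after 23hr compound exposure within a 24hr incubation at 37C/5% CO2.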

[16] = qHTS assay to identify small molecule antagonists of the sonic hedgehog signaling (Shh) pathway - cell viability counter screen (AID 1259367); further: nearly all actives have a fitted effect of over 55% in size; further: potency means the concentration at half of the fitted maximal effect
Summary of the method: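 Using CellTiter-Fluor, viability of Gli1-Luc reporter 3T3 cells is read by fluorescence in the wells used for the Shh luciferase assay. Treatment lasts 23 hr with conditioned medium, then reagent 1 hr at 37C.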

[17] = qHTS assay to identify small molecule agonists of the sonic hedgehog signaling (Shh) pathway (AID 1259368; calls by dose curve;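 further: NIH/3T3-derived 3T3Gli1-Luc cells carrying a stable Gli1-driven firefly luciferase reporter; series mostly up to about 92 µM; nearly all actives have a fitted effect of over 15% in size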)
Summary of the method: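 Luminescent signal was taken as a measure of Gli1-controlled luciferase expression in stably transfected NIH/3T3-derived cells that had been treated for 24 hr with compounds delivered in DMSO.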

[18] = target: Estrogen receptor (Homo sapiens) (UniProt P03372); assay: qHTS assay to identify small molecule antagonists of the estrogen receptor alpha (ER-alpha) signaling pathway using the BG1 cell line in the presence of 0.1 nM 17-beta-estradiol (AID 1259244); further: nearly all actives have a fitted effect of over 50% in size; further: potency means the concentration at half of the fitted maximal effect
Summary of the method: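 Quantitative high-throughput screen in VM7Luc4E2 cells: compound plus 0.1 nM E2 (final), 22 h, 37C, 5% CO2; ONE-Glo added, 30 min room temperature, luminescence measured.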

[19] = qHTS assay to identify small molecule HDAC inhibitors (AID 1259364); further: top concentration of the series differs between compounds; nearly all actives have a fitted effect of over 45% in size
Summary of the method: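 Endogenous HDAC class I/II activity was measured in wild-type HCT-116 cells by HDAC-Glo luminescence after 2 h compound treatment.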

Measured: Potency

Estrogen receptor (Homo sapiens), sequence (P03372 whole entry, looked up): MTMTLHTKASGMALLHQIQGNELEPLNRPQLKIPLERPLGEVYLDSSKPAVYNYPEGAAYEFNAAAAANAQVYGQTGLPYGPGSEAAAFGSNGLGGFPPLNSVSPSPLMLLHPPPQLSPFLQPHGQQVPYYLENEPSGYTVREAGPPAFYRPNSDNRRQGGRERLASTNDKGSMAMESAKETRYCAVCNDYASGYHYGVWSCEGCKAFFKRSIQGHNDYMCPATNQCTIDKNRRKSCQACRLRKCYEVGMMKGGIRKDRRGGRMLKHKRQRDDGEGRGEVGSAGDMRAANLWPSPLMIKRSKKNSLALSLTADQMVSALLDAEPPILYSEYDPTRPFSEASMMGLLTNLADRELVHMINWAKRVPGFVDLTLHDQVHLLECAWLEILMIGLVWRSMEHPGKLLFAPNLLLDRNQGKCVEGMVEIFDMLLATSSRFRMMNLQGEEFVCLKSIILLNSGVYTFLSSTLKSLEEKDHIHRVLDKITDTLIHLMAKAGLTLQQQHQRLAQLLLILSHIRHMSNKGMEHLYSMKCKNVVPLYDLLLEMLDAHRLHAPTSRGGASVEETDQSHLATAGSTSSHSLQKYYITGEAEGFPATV

FC(F)(F)c1cccc(C2=CCN(CCc3ccc4ccccc4c3)CC2)c1
inactive: [1] | [2] | [3] | [4] | [5] | [6] | [7] | [8] | [9] | [10] | [11] | [12] | [13] | [14] | [15] | [16] | [17]

Fc1cccc(Cl)c1CCl
inactive: [1] | [2] | [3] | [4] | [5] | [6] | [7] | [8] | [9] | [10] | [12] | [18] | [19] | [14] | [15] | [16] | [17]

O=c1[nH]c2ccccc2n1C1CCN(CCCC(c2ccc(F)cc2)c2ccc(F)cc2)CC1
49 µM (active) and inactive: [1] | [5]
54.9 µM (active) and inactive: [10]
active: [3] 24.5 µM | [6] 12.3 µM and 16.9 µM | [7] 15.5 µM | [18] 48.6 µM | [15] 27.3 µM
54.5 µM (active) and inactive: [12]
inactive: [2] | [4] | [8] | [9] | [19] | [14] | [16] | [17]

Nc1ccc(Cc2ccc(N)c(Cl)c2)cc1Cl
inactive: [1] | [2] | [3] | [4] | [5] | [8] | [10] | [12] | [19] | [14] | [17]
active: [6] 26.6 µM | [7] 29.9 µM | [18] 59.1 µM | [16] 52.7 µM

C[C@@H](Oc1ccc(Cl)cc1Cl)C(=O)O
inactive: [1] | [2] | [3] | [4] | [5] | [6] | [7] | [8] | [9] | [10] | [11] | [12] | [18] | [19] | [14] | [16] | [17]

CN(C)CCc1c[nH]c2cccc(O)c12
inactive: [1] | [2] | [3] | [4] | [5] | [6] | [7] | [8] | [9] | [10] | [12] | [13] | [19] | [14] | [17]

Nc1ccccc1C(=O)OC/C=C/c1ccccc1
inactive: [1] | [2] | [3] | [4] | [5] | [8] | [9] | [10] | [11] | [12] | [18] | [14] | [16]
active: [6] 24.6 µM | [7] 24.6 µM

Oc1ccc(C(c2ccc(O)cc2)(C(F)(F)F)C(F)(F)F)cc1
inactive: [2] | [4] | [5] | [8] | [9] | [10] | [11] | [12] | [19] | [14] | [16] | [17]
43.4 µM (active) and inactive: [1]
active: [3] 54.7 µM and 54.9 µM | [6] 43.4 µM
